# Out of some 5,500 compounds screened, about 2,000 (36%) were called active. About 18% were inconclusive and are not listed. Some of the results follow. Unmarked numbers belong to inactive results. No stated cut-off is given here; in the data, active means normalized growth mostly below about 0.91 (no sharp cut-off); inconclusive means no clear call, values can overlap the other calls; inactive means mostly above about 0.92.
# Assay: chemical genetic growth profiling, strain panel (AID 1159580);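 further: tested at 20 µM; growth read once vehicle control cultures reached saturation at 30 °C; 1 = growth at the plate median or of vehicle wells; lower values mean less growth of the strain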
# Conditions: S. cerevisiae deletion strains, growth OD
smiles,measurement,setting,value
CN(C/C=C/C#CC(C)(C)C)Cc1cccc2ccccc12,normalized growth,"locus YAL021C, strain ccr4, active compounds read low",0.121 (active)
same,normalized growth,"locus YAL026C, strain drs2, active compounds read low",0.0882 (active)
same,normalized growth,"locus YAL030W, strain snc1, active compounds read low",0.334 (active)
same,normalized growth,"locus YBL061C, strain skt5, active compounds read low",0.256 (active)
same,normalized growth,"locus YBR009C, strain hhf1, active compounds read low",0.293 (active)
same,normalized growth,"locus YBR023C, strain chs3, active compounds read low",0.254 (active)
same,normalized growth,"locus YBR171W, strain sec66, active compounds read low",0.793 (active)
same,normalized growth,"locus YBR231C, strain swc5, active compounds read low",0.423 (active)
same,normalized growth,"locus YBR279W, strain paf1, active compounds read low",0.376 (active)
same,normalized growth,"locus YCL011C, strain gbp2, active compounds read low",0.228 (active)
same,normalized growth,"locus YCL016C, strain dcc1, active compounds read low",0.334 (active)
same,normalized growth,"locus YCL061C, strain MRC1, active compounds read low",0.478 (active)
same,normalized growth,"locus YCL069W, strain vba3, active compounds read low",0.283 (active)
same,normalized growth,"locus YCR088W, strain abp1, active compounds read low",0.498 (active)
same,normalized growth,"locus YDL005C, strain med2, active compounds read low",0.246 (active)
same,normalized growth,"locus YDL040C, strain nat1, active compounds read low",0.528 (active)
same,normalized growth,"locus YDR001C, strain nth1, active compounds read low",0.573 (active)
same,normalized growth,"locus YDR069C, strain doa4, active compounds read low",0.567 (active)
same,normalized growth,"locus YDR137W, strain rgp1, active compounds read low",0.492 (active)
same,normalized growth,"locus YDR159W, strain sac3, active compounds read low",0.512 (active)
same,normalized growth,"locus YDR195W, strain ref2",1.34 [resistant] (active)
same,normalized growth,"locus YDR297W, strain sur2, active compounds read low",0.398 (active)
same,normalized growth,"locus YDR334W, strain swr1, active compounds read low",0.492 (active)
same,normalized growth,"locus YDR335W, strain msn5, active compounds read low",0.219 (active)
same,normalized growth,"locus YDR392W, strain spt3, active compounds read low",0.163 (active)
same,normalized growth,"locus YEL003W, strain gim4, active compounds read low",0.311 (active)
same,normalized growth,"locus YEL037C, strain rad23, active compounds read low",0.372 (active)
same,normalized growth,"locus YEL061C, strain CIN8 (second series), active compounds read low",0.444 (active)
same,normalized growth,"locus YER015W, strain faa2, active compounds read low",0.384 (active)
same,normalized growth,"locus YER016W, strain bim1, active compounds read low",0.484 (active)
same,normalized growth,"locus YER111C, strain swi4, active compounds read low",0.417 (active)
same,normalized growth,"locus YER155C, strain BEM2 (second series), active compounds read low",0.469 (active)
same,normalized growth,"locus YFR010W, strain ubp6, active compounds read low",0.457 (active)
same,normalized growth,"locus YGL167C, strain pmr1, active compounds read low",0.909 (active)
same,normalized growth,"locus YGL173C, strain kem1, active compounds read low",0.488 (active)
same,normalized growth,"locus YGL227W, strain vid30, active compounds read low",0.536 (active)
same,normalized growth,"locus YGL240W, strain doc1, active compounds read low",0.459 (active)
same,normalized growth,"locus YGL253W, strain hxk2, active compounds read low",0.208 (active)
same,normalized growth,"locus YHR013C, strain ard1, active compounds read low",0.241 (active)
same,normalized growth,"locus YHR027C, strain rpn1, active compounds read low",0.442 (active)
same,normalized growth,"locus YHR030C, strain SLT2, active compounds read low",0.471 (active)
same,normalized growth,"locus YHR079C, strain IRE1, active compounds read low",0.792 (active)
same,normalized growth,"locus YHR142W, strain chs7, active compounds read low",0.174 (active)
same,normalized growth,"locus YJL092W, strain hpr5, active compounds read low",0.468 (active)
same,normalized growth,"locus YJL095W, strain BCK1 (second series), active compounds read low",0.0681 (active)
same,normalized growth,"locus YJL095W, strain BCK1, active compounds read low",0.472 (active)
same,normalized growth,"locus YJL115W, strain asf1, active compounds read low",0.664 (active)
same,normalized growth,"locus YJL129C, strain trk1, active compounds read low",0.351 (active)
same,normalized growth,"locus YJL154C, strain vps35, active compounds read low",0.649 (active)
same,normalized growth,"locus YJL164C, strain tpk1, active compounds read low",0.215 (active)
same,normalized growth,"locus YJL166W, strain qcr8, active compounds read low",0.266 (active)
same,normalized growth,"locus YJL187C, strain SWE1, active compounds read low",0.272 (active)
same,normalized growth,"locus YJR066W, strain TOR1, active compounds read low",0.683 (active)
same,normalized growth,"locus YKL160W, strain elf1, active compounds read low",0.296 (active)
same,normalized growth,"locus YKR026C, strain gcn3, active compounds read low",0.452 (active)
same,normalized growth,"locus YKR091W, strain srl3, active compounds read low",0.626 (active)
same,normalized growth,"locus YLL001W, strain dnm1, active compounds read low",0.37 (active)
same,normalized growth,"locus YLL026W, active compounds read low",0.283 (active)
same,normalized growth,"locus YLL041C, strain sdh2, active compounds read low",0.462 (active)
same,normalized growth,"locus YLR027C, strain aat2, active compounds read low",0.225 (active)
same,normalized growth,"locus YLR113W, strain HOG1, active compounds read low",0.807 (active)
same,normalized growth,"locus YLR221C, strain rsa3, active compounds read low",0.25 (active)
same,normalized growth,"locus YLR258W, strain gsy2, active compounds read low",0.285 (active)
same,normalized growth,"locus YLR262C, strain YPT6 (second series), active compounds read low",0.397 (active)
same,normalized growth,"locus YLR320W, strain mms22, active compounds read low",0.189 (active)
same,normalized growth,"locus YLR342W, strain FKS1, active compounds read low",0.513 (active)
same,normalized growth,"locus YLR357W, strain rsc2, active compounds read low",1.11
same,normalized growth,"locus YLR370C, strain arc18, active compounds read low",0.405 (active)
same,normalized growth,"locus YLR384C, strain iki3, active compounds read low",0.635 (active)
same,normalized growth,"locus YML120C, strain ndi1, active compounds read low",0.325 (active)
same,normalized growth,"locus YMR058W, strain fet3, active compounds read low",0.281 (active)
same,normalized growth,"locus YMR125W, strain sto1, active compounds read low",0.533 (active)
same,normalized growth,"locus YMR129W, active compounds read low",0.361 (active)
same,normalized growth,"locus YMR205C, strain PFK2, active compounds read low",0.532 (active)
same,normalized growth,"locus YMR231W, strain pep5, active compounds read low",0.188 (active)
same,normalized growth,"locus YNL071W, strain lat1, active compounds read low",0.209 (active)
same,normalized growth,"locus YNL183C, strain NPR1, active compounds read low",0.808 (active)
same,normalized growth,"locus YNL209W, strain ssb2, active compounds read low",0.395 (active)
same,normalized growth,"locus YNL248C, strain rpa49, active compounds read low",0.378 (active)
same,normalized growth,"locus YNL322C, strain KRE1 (second series), active compounds read low",0.506 (active)
same,normalized growth,"locus YNR049C, strain mso1, active compounds read low",0.562 (active)
same,normalized growth,"locus YOR001W, strain rrp6, active compounds read low",0.26 (active)
same,normalized growth,"locus YOR070C, strain gyp1, active compounds read low",0.166 (active)
same,normalized growth,"locus YOR080W, strain dia2, active compounds read low",0.516 (active)
same,normalized growth,"locus YOR083W, strain WHI5, active compounds read low",0.369 (active)
same,normalized growth,"locus YOR106W, strain vam3, active compounds read low",0.187 (active)
same,normalized growth,"locus YOR231W, strain MKK1, active compounds read low",0.769 (active)
same,normalized growth,"locus YOR265W, strain rbl2, active compounds read low",0.432 (active)
same,normalized growth,"locus YOR270C, strain vph1, active compounds read low",0.192 (active)
same,normalized growth,"locus YOR290C, strain snf2, active compounds read low",0.305 (active)
same,normalized growth,"locus YPL051W, strain arl3, active compounds read low",0.199 (active)
same,normalized growth,"locus YPL078C, strain atp4, active compounds read low",0.373 (active)
same,normalized growth,"locus YPL106C, strain sse1, active compounds read low",0.444 (active)
same,normalized growth,"locus YPL240C, strain hsp82, active compounds read low",0.334 (active)
same,normalized growth,"locus YPL256C, strain CLN2, active compounds read low",0.81 (active)
